Drawing on the supplement of paper PMC11060735, this text covers GFP- for 38 compounds.

± gives the standard deviation of the averaged measurements. Over roughly 1,800 compounds, “GFP- (p16Ink4a-) cell count relative to negative-control wells” has its median near 0.99; the lowest 2% begin near 0.5. Only a selection was taken, and the lowest values are over-represented in it overall.

In the assay the test system is mouse p16Ink4a+/- lung fibroblasts (INKBRITE, bleomycin-injured). The experiment in a line: GFP- (p16Ink4a-) cell count relative to negative-control wells (fold of vehicle); higher = more p16Ink4a- cells surviving. Conditions: 1 µM; 3 days.
Regarding `Cc1nc(NC(=O)N2CCC[C@H]2C(N)=O)sc1-c1ccnc(C(C)(C)C(F)(F)F)c1`, the GFP- amounted to 0.875.
As for `FC(F)c1nc2ccccc2n1-c1nc(N2CCOCC2)nc(N2CCOCC2)n1`, the GFP- was determined as 0.711.
Consider `CS(=O)(=O)OCCCCOS(C)(=O)=O` [Busulfan], for which the GFP- worked out at 0.83.
To `COc1ccc(CCc2nc3cc(-c4c(C)noc4C)ccc3n2C[C@H](C)N2CCOCC2)cc1Cl` belongs 0.854 ± 0.4; to `CC(=O)O[C@]1(C(C)=O)CC[C@H]2[C@@H]3C=C(Cl)C4=CC(=O)[C@@H]5C[C@@H]5[C@]4(C)[C@H]3CC[C@@]21C` [Cyproterone Acetate], 1.14.
Take `COc1cccc2c1C(=O)c1c(O)c3c(c(O)c1C2=O)C[C@@](O)(C(=O)CO)C[C@@H]3O[C@H]1C[C@H](N)[C@H](O)[C@H](C)O1` [Doxorubicin]: the GFP- is 0.72.
To `CCOC(=O)c1ccc(C#Cc2ccc3c(c2)C(C)(C)CCS3)nc1` [Tazarotene] belongs 1.05; to `Cc1nc(NC(=O)N2CCC[C@H]2C(N)=O)sc1-c1csc(C(C)(C)C)n1`, 1.03; to `Cc1c[nH]c(-c2cnc(NCCNc3ccc(C#N)cn3)nc2-c2ccc(Cl)cc2Cl)n1`, 1.14.
To `Cc1ccc(-n2nc(C)c(N=Nc3cccc(-c4cccc(C(=O)O)c4)c3O)c2O)cc1C` [Eltrombopag] belongs 0.82.
Take `CCCC(=O)Nc1cccc(NC(=O)c2ccccc2Br)c1`: the GFP- worked out at 1.03.
With `CC(C)C1CCC(C(=O)N[C@H](Cc2ccccc2)C(=O)O)CC1` (stereo partly drawn) [Nateglinide], the GFP- turned out to be 1.06.
`NC(=O)N/N=C/c1ccc([N+](=O)[O-])o1` [Nitrofural] returned a GFP- of 0.939.
`CC(=O)/N=c1/sc(S(N)(=O)=O)nn1C` [Methazolamide] yielded a GFP- of 1.16.
Take `CC(C)N(CCCNC(=O)Nc1ccc(C(C)(C)C)cc1)C[C@H]1O[C@@H](n2cc(Br)c3c(N)ncnc32)[C@H](O)[C@@H]1O`: the GFP- came out at 1.01 ± 0.042.
For `NC(=O)N1CCC(CC(=O)N2CCC([C@H]3c4ncc(Br)cc4CCc4cc(Cl)cc(Br)c43)CC2)CC1` [Lonafarnib], the GFP- was found to be 0.808.
`CC(=O)O[C@@]12CO[C@@H]1C[C@H](O)[C@@]1(C)C(=O)[C@H](O)C3=C(C)[C@@H](OC(=O)[C@H](O)[C@@H](NC(=O)OC(C)(C)C)c4ccccc4)C[C@@](O)([C@@H](OC(=O)c4ccccc4)[C@H]21)C3(C)C` [Docetaxel]: the GFP- is 0.447.
The compound `Cc1ccc(-n2sc(=O)n(Cc3ccc(F)cc3)c2=O)cc1` returned a GFP- of 1.1.
Compound `CCn1cc(-c2ccnc3[nH]c(-c4cccc(CN(C)C)c4)cc23)c(-c2ccc(NC(=O)N(C)C)cc2)n1` gave a GFP- of 0.658 ± 0.17.
The compound `C#Cc1cccc(Nc2ncnc3cc(OCCOC)c(OCCO)cc23)c1` registered a GFP- of 0.823.
The compound `O=C1C[C@@H](c2ccc(O)cc2)Oc2cc(O)cc(O)c21` [Naringenin] came in with a GFP- of 0.938.
As to `CC(C)C[C@H](NC(=O)[C@H](Cc1ccccc1)NC(=O)c1cnccn1)B(O)O` [Bortezomib], the GFP- was 0.294.
With `Clc1ccc(C(Cn2ccnc2)OCc2ccsc2Cl)c(Cl)c1` (stereo not drawn) [Tioconazole], the GFP- came out at 0.993.
As for `COc1cc2nccc(Oc3ccc(NC(=O)Nc4cc(C)on4)c(Cl)c3)c2cc1OC` [Tivozanib], the GFP- came to 1.01.
For the compound `O=C1CCC[C@@H]2[C@H]3CCC[N+]4([O-])CCC[C@@H](CN12)[C@@H]34` (stereo partly drawn) [Oxymatrine], the GFP- is 1.08.
Regarding `O=C(O)c1ccccc1` [Benzoic Acid], the GFP- is 1.05.
`COC[C@H](NC(=O)c1cnc(C)s1)C(=O)N[C@@H](COC)C(=O)N[C@@H](Cc1ccccc1)C(=O)C1(C)CO1` (stereo partly drawn) [Oprozomib] registered a GFP- of 0.381.
Compound `COc1cc2nccc(Oc3ccc(NC(=O)C4(C(=O)Nc5ccc(F)cc5)CC4)cc3)c2cc1OC` [Cabozantinib] returned a GFP- of 0.824.
On to `CCOc1ccc2ccccc2c1C(=O)N[C@@H]1C(=O)N2[C@@H]1SC(C)(C)[C@@H]2C(=O)O` [Nafcillin Sodium], for which the GFP- stood at 0.94.
Consider `Cn1cc(C2=C(c3ccc(Cl)cc3Cl)C(=O)NC2=O)c2ccccc21`, for which the GFP- was found to be 0.845.
In turn, `CNC(=O)c1ccccc1Nc1nc(Nc2ccc(N3CCOCC3)cc2OC)ncc1Cl` came in with a GFP- of 0.742.
Turning to `O=C(O)C1=CO[C@@H](O[C@@H]2O[C@H](CO)[C@@H](O)[C@H](O)[C@H]2O)[C@@H]2C(CO)=CC[C@H]12` [Geniposidic acid], the GFP- was 1.05.
With `C[C@H](CCC(=O)O)[C@H]1CC[C@H]2[C@@H]3C[C@H](O)[C@@H]4C[C@H](O)CC[C@]4(C)[C@H]3CC[C@]12C` [Hyodeoxycholic acid (HDCA)], the GFP- was 0.901.
Turning to `O=S(=O)(c1ccccc1)N(CC(F)(F)F)c1ccc(C(O)(C(F)(F)F)C(F)(F)F)cc1`, the GFP- was 0.972.
Compound `C[C@H](NC(=O)[C@@H](O)c1cc(F)cc(F)c1)C(=O)N[C@@H]1C(=O)N(C)c2ccccc2-c2ccccc21` had a GFP- of 0.963.
`CN1CCOC(c2ccccc2)c2ccccc2C1` (stereo not drawn) [Nefopam] yielded a GFP- of 1.1.
Turning to `CNC(=O)c1ccc(N2C(=S)N(c3ccc(C#N)c(C(F)(F)F)c3)C(=O)C2(C)C)cc1F` [Enzalutamide], the GFP- was 1.11.
To `COc1ccc(CNc2nc(N3CCC[C@H]3CO)ncc2C(=O)NCc2ncccn2)cc1Cl` [Avanafil] belongs 1.06.
